The source of these data is PubChem BioAssay (NCATS).

For test [1], the target named is alpha-glucosidase (Oryza sativa, rice) (UniProt Q653V4). The experiment in a line: Counterscreen for Glucocerebrosidase Inhibitors: qHTS Assay for Rice alpha-Glucosidase at pH 5.0 (AID 997).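 Further: 0% = full activity with enzyme and -100% = basal without enzyme.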 In a few lines:
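Endpoint fluorogenic assay at pH 5.0: compounds (0.7 nM to 77 uM) titrated against 4 nM rice enzyme and 400 uM 4-MU-alpha-glucoside for 20 min at room temperature; NaOH/glycine stop, read ex 365/em 440 nm, Hill-fitted AC50.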
(Counterscreens check selectivity or assay interference.)

A short description of test [2]: Validation of Assay for Modulators of Lamin A Splicing (AID 1459; active means well fitted curve in the direction sought with a large enough effect in the signal ratio; the % refers to the signal ratio;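 further: cells exposed to compound for two days before reading; 0% is about no effect; ratio rise marks activators and ratio drop marks inhibitors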). In a few lines:
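Splicing correction is reported by an EGFP-containing lamin A minigene in stably transfected S3 HeLa cells, while DsRed2 controls for viability and nonspecific signal. Cells are exposed to compounds for 48 hrs before the GFP over RFP ratio is taken.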

Test [3] has as its target Endonuclease 4 (Escherichia coli (strain K12)) (UniProt P0A6C1). The experiment in a line: Counterscreen for APE1 Inhibitors: qHTS Validation Assay for Inhibitors of Endonuclease IV (AID 1708). Further: on the % scale 0 is the no-effect control and ±100 the full control effect. In a few lines:
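Incision of a double-stranded 50 nM TAMRA/BHQ-2 abasic substrate was followed kinetically (525/598 nm, reads every 60 s) after 15 min enzyme–compound preincubation with 2 nM EndoIV in pH 7.5 Tris buffer with MgCl2, DTT and Tween-20; concentration-response format.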

The target of test [4] is DNA repair nuclease/redox regulator APEX1 (Homo sapiens) (UniProt P27695). The experiment in a line: qHTS Validation Assay for Inhibitors of the Human Apurinic/apyrimidinic Endonuclease 1 (APE1) (AID 1705;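 further: TAMRA fluorescence gain over two minutes as APE1 cuts a quenched THF abasic duplex; on the % scale 0 is the no-effect control and ±100 the full control effect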). In a few lines: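 Endonuclease activity of human APE1 is followed as dequenching when the enzyme incises a tetrahydrofuran abasic site in a short duplex labelled 5'-TAMRA/3'-BHQ-2 (50 nM final), after 15 min enzyme–compound preincubation at room temperature.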
DNA repair nuclease/redox regulator APEX1 (Homo sapiens), sequence (P27695 whole entry, looked up): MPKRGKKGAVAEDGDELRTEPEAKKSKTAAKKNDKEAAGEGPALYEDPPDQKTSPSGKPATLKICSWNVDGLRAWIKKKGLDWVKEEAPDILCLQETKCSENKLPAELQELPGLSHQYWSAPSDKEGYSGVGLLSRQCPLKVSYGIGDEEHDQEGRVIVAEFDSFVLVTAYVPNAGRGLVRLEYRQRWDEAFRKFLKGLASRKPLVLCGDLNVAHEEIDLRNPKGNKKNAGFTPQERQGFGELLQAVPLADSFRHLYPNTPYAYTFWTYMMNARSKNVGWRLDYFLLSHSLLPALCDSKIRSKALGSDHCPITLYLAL
A general note: In qHTS, concentration-response curves come from the screen itself.

Test [5] can be described thus: Counterscreen for APE1 Inhibitors: Fluorescent Dye Displacement Validation Assay (AID 1707).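 Further: plate controls were ThO with dsDNA and no compound for no effect and ThO without dsDNA for full effect.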 The procedure, abridged: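 Loss of Thiazole Orange fluorescence marks promiscuous DNA binders. The dye (250 nM) is mixed with 50 nM abasic-site dsDNA in pH7.5 Tris buffer containing MgCl2, then compounds are added and emission is read once.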
Test [6] is described as follows: qHTS for differential inhibitors of proliferation of Plasmodium falciparum line 7G8 (AID 1815).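 Further: parasite growth measured after three days of incubation.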 Further: potency means the concentration at half of the fitted maximal effect.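 On activity change, negative = inhibition: plate controls were vehicle wells for no effect and reference inhibitor wells for full effect.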
The nature of test [7]: qHTS for differential inhibitors of proliferation of Plasmodium falciparum line GB4 (AID 1816).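 Further: parasite growth measured after 72 h incubation.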 Further: potency means the concentration at half of the fitted maximal effect.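 On activity change, negative = inhibition: 0% = vehicle DMSO and -100% = reference inhibitor.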 The settings on record: Potency: Plasmodium falciparum GB4 proliferation inhibition.
The nature of test [8]: qHTS for differential inhibitors of proliferation of Plasmodium falciparum line 3D7 (AID 1876). Further: potency means the concentration at half of the fitted maximal effect.
Test [9] is described as follows: qHTS for differential inhibitors of proliferation of Plasmodium falciparum line D10 (AID 1877).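 Further: parasites grown with compound for 72 h before DNA staining.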 Further: potency means the concentration at half of the fitted maximal effect.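 On activity change, negative = inhibition: plate controls were vehicle wells for no effect and reference inhibitor wells for full effect.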
A short description of test [10]: qHTS Assay for Lipid Storage Modulators (AID 1519; calls by dose curve; on activity change, negative = inhibition: on the % scale 0 is the no-effect control and ±100 the full control effect). Particulars: Drosophila S3 cells, BODIPY lipid droplet/cell ratio, laser cytometry, cells loaded with oleic acid; for activity change, negative = inhibition: at 57.5 µM (top of the series). In a few lines:
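Cells seeded at 5,000 per well were treated with compounds over a concentration series and loaded with oleic acid (400 uM, as added). Lipid droplet fluorescence (488 nm excitation, 500-530 nm channel) was read by laser-scanning cytometry and normalized to 20 uM Triacsin C.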

Where [11] appears, read: measured here: cell count channel max response.
The mark [12] stands for this setting: measured here: lipid channel max response.

Inconclusive results are not listed. The source made the active and inactive calls. Unless noted, the call rests on the fitted dose curve; in most records, active means well fitted curve in the direction sought with a large enough effect; inconclusive means small, poorly fitted or top-dose-only effect, or another doubt; inactive means no such curve, though single readings can be large; an effect the other way counts as inactive or inconclusive.

Consider `COc1ccc(/C=C/C(=O)Nc2ccccc2C(=O)O)cc1OC`, for which the call in test [1] and in test [2] was inactive. Also, the Potency entry in test [3] is “inactive”.
For the molecule `COC(=O)c1c(C)[nH]c(C)c1C(=O)c1ccccc1Cc1ccccc1`, the result in test [1] and in [2] was inactive. Besides, the Potency result in [4] and in test [5] was “inactive” each time. The Potency in [6] was 7.94 µM (active); in test [7] it was 7.94 µM (active); in [8] it was 8.91 µM (active); in test [9], 14.1 µM (active).
For the molecule `CN[C@H](CC(C)C)C(=O)N[C@H]1C(=O)N[C@@H](CC(N)=O)C(=O)N[C@H]2C(=O)N[C@H]3C(=O)N[C@H](C(=O)N[C@H](C(=O)O)c4cc(O)cc(O)c4-c4cc3ccc4O)[C@H](O)c3ccc(c(Cl)c3)Oc3cc2cc(c3O[C@@H]2O[C@H](CO)[C@@H](O)[C@H](O)[C@H]2O[C@H]2C[C@](C)(N)[C@H](O)[C@H](C)O2)Oc2ccc(cc2Cl)[C@H]1O`, the outcome in test [2] was inactive. The Potency entry in test [4], in [5], in [6], in test [7], in test [8] and in test [9] was “inactive” each time.
As for `NCCNC(=O)c1ncsc1-c1cccc(F)c1`, the result in test [1] and in test [2] was inactive. Moreover, the Potency result in [4], in test [5], in [3], in test [8] and in [9] was “inactive” throughout.
For `CCCn1c(=O)c2[nH]c(-c3ccc(OCC(=O)NCCN)cc3)nc2n(CCC)c1=O`, the molecule was called inactive in [1] and in test [2]. Moreover, the Potency entry in test [4], in [5] and in test [3] was “inactive” each time. For the same molecule, in test [7], the Potency was 10 µM (active).
Regarding `O=C(O)/C=C/C(O)c1ccc(Cl)cc1` (stereo not drawn), the call in [2] was inactive. Further, the Potency entry in [5], in [3], in [6], in [7], in test [8] and in [9] was “inactive” each time.
As to `N#C/C(=C\c1ccc(O)c(O)c1)C(=O)NCCCc1ccccc1`, the outcome in [1] and in test [2] was inactive. The Potency entry in [4] and in [3] was “inactive” each time. The figures for the Potency in test [6], in [7] and in test [9] were 8.91 µM (active), 14.1 µM (active) and 11.2 µM (active), respectively.
With `CN1CCc2cc(NC(=O)Nc3cccnc3)ccc21`, the molecule was classed as inactive in test [1] and in [2]. In addition, the activity change, negative = inhibition in [10] is 0.252% (inactive). In addition, the max response is 32.8% in [10] (setting [11]) and 37.5% in [10] (setting [12]). The Potency entry in test [4], in [5], in [8] and in test [9] was “inactive” throughout.
In the case of `O=C(O)CC1CCCc2ccccc2C1O` (stereo not drawn), the call in test [2] was inactive. The Potency entry in test [4], in test [5], in [6], in [7], in test [8] and in [9] was “inactive” each time.
As for `COc1cccc(C(=O)NCCN2CCN(c3ccc(Cl)cc3)CC2)c1`, the outcome in [1] and in [2] was inactive. In addition, in test [10], the activity change, negative = inhibition is -1.54% (inactive). The max response is -16.3% in test [10] (setting [11]) and -18.1% in test [10] (setting [12]). In addition, the Potency result in test [4], in test [5] and in test [7] was “inactive” each time.
Consider `Cc1cc(NC(=O)Nc2ccc3c(ccn3C)c2)sn1`, for which the molecule was called inactive in test [1] and in test [2]. The Potency result in test [4] and in [5] was “inactive” each time. Further, in [6], the Potency is 7.94 µM (active).
As for `C[C@@H](NC(=O)/C(C#N)=C/c1ccc(O)c(O)c1)c1ccccc1`, the call in [1] and in test [2] was inactive. In addition, the Potency entry in test [4], in test [5] and in [3] was “inactive” throughout. For the same molecule, the figures for the Potency in [6], in test [7] and in test [9] were 11.2 µM (active), 10 µM (active) and 12.6 µM (active), respectively.
As to `O=C(O)CC[C@@H](C(=O)O)N1C(=O)c2ccccc2C1=O`, the call in [1] and in [2] was inactive. The Potency entry in test [4], in [5], in [6], in test [7], in test [8] and in [9] was “inactive” in each case.
As to `Cc1ccc(C(=O)O[C@H](C(=O)O)[C@@H](OC(=O)c2ccc(C)cc2)C(=O)O)cc1` (tested in a mixture with another compound), the molecule was called inactive in [2]. The activity change, negative = inhibition in test [10] is -0.359% (inactive). Besides, the max response is 35.2% in test [10] (setting [11]) and 38.6% in test [10] (setting [12]). Besides, the Potency entry in test [5], in test [3], in test [6], in [7], in [8] and in [9] was “inactive” each time.
As to `CN(C)C(N)=NCCC[C@H](N)C(=O)O`, the molecule was called inactive in [1] and in [2]. In addition, the Potency result in [4], in [5], in test [3], in test [6], in [7] and in [8] was “inactive” each time. Also, in [9], the Potency entry is “inactive”.
On to `N#C/C(=C\c1ccc(O)c(O)c1)C(=O)NCc1ccccc1`, for which the result in test [1] and in [2] was inactive. For the same molecule, the Potency entry in test [4], in test [5] and in test [3] was “inactive” throughout. Further, the Potency was 12.6 µM (active) in test [6], 11.2 µM (active) in [7], 10 µM (active) in test [8] and 17.8 µM (active) in [9].
`CC(=O)N[C@H](C(=O)O)C(C)(C)SN=O`: in [2], the outcome was inactive. In addition, the Potency result in [4], in test [5], in [3], in [6], in [7] and in test [8] was “inactive” each time. Also, in test [9], the Potency entry is “inactive”.
Turning to `N=C(N)SCCc1ccc(CCSC(=N)N)cc1`, the result in [1] and in test [2] was inactive. For the same molecule, the Potency entry in [4], in test [5], in [3] and in [8] was “inactive” each time.
As to `c1ccc(-c2ccccn2)nc1`, the result in test [1] and in test [2] was inactive. Moreover, the Potency result in test [4], in test [5], in test [3], in test [7], in [8] and in test [9] was “inactive” throughout.
Regarding `c1cnc2c(c1)ccc1cccnc12`, the outcome in [1] and in test [2] was inactive. Moreover, the Potency entry in test [4] and in [5] was “inactive” each time. For the same molecule, the Potency in test [6] was 1.58 µM (active); in test [7], 2 µM (active); in test [8] it was 2 µM (active); in test [9] it was 2.51 µM (active).
Take `NC(=O)C(=O)O`: the result in test [1] and in test [2] was inactive. Besides, the Potency entry in [4], in test [5], in test [3], in test [6], in [7] and in [8] was “inactive” throughout. In addition, the Potency entry in [9] was “inactive”.
For `Clc1ccc(N2CCN(Cc3c[nH]c4ncccc34)CC2)cc1`, the call in [1] and in [2] was inactive. Moreover, the Potency entry in test [4], in test [5] and in [3] was “inactive” in each case.
As for `O=C(O)c1cc([N+](=O)[O-])ccc1NCCCc1ccccc1`, the outcome in [1] and in test [2] was inactive. Further, the activity change, negative = inhibition in [10] was 0.312% (inactive). Moreover, the max response in [10] (setting [11]) is -11.5%; in [10] (setting [12]), -12.2%. Moreover, the Potency result in test [4], in [5], in [7] and in test [8] was “inactive” in each case.
On to `NO`, for which the molecule was called inactive in test [1] and in [2]. Also, the Potency entry in test [5] and in test [3] was “inactive” throughout.
On to `O=C(O)c1cc(=O)c2ccccc2[nH]1`, for which the outcome in test [1] and in test [2] was inactive. Besides, the activity change, negative = inhibition in test [10] was 3.93% (inactive) [middle of 4 runs]. Besides, the Potency entry in test [4], in test [5], in test [3], in test [6], in [7] and in [8] was “inactive” each time. The Potency result in test [9] is “inactive”.
As for `O=C(O)[C@@H]1C[C@H](C(=O)O)N1`, the result in [2] was inactive. Further, the Potency entry in test [4], in test [5], in [3], in test [6], in test [7] and in test [8] was “inactive” in each case. The Potency result in test [9] is “inactive”.
